Test results published in PubChem BioAssay (EPA / NIEHS).
Records with an inconclusive call do not appear. Activity calls are given as the source filed them. The calls were made as follows, unless noted: active = hit-call score of the fitted dose curve at least 0.9, where 1 is the maximum; inactive = score below 0.9.

Test: ACEA_ER_80hr: ACEA Biosciences xCELLigence Real-Time Cell Analysis on Estrogen Receptor Agonism for Proliferation (AID 2282667; active = hit-call score of the fitted dose curve at least 0.9, where 1 is the maximum)
Details: T47D proliferation, impedance (xCELLigence), 80 h
In short: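 Estrogen-driven proliferation is captured as electrode impedance in T47D cells 80 h after compound addition. Test articles ran at 8 concentrations, 1:4 dilutions from 100 uM final, in two replicate plates.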

Row | SMILES | outcome | AC50
1 | CC(=O)c1ccc(-c2ccccc2)cc1 | inactive | –
2 | CCOP(=S)(S)OCC | inactive | –
3 | FC(F)(F)C(F)(C(F)(F)F)C(F)(F)C(F)(F)CC1CO1 (stereo not drawn) | inactive | –
4 | CC1(C)CN=C(NN=C(/C=C/c2ccc(C(F)(F)F)cc2)/C=C/c2ccc(C(F)(F)F)cc2)NC1 | – | 0.0563 µM (active)
5 | O=C(O)C=CC(F)(C(F)(F)F)C(F)(F)F | inactive | –
6 | NC(=O)C(F)(F)C(F)(F)F | – | 20.5 µM (active)
7 | C=C(C)C(=O)OCC1CO1 (stereo not drawn) | inactive | –
8 | Nc1ccc(Sc2ccc(N)cc2)cc1 | inactive | –
9 | CC(O)C#N (stereo not drawn) | inactive | –
10 | NNC(N)=S | inactive | –
11 | O=C(O)C(F)(OC(F)(F)C(F)(F)C(F)(F)F)C(F)(F)F (stereo not drawn) | inactive | –
12 | ClC(Cl)=C(c1ccc(Cl)cc1)c1ccccc1Cl | inactive | –
13 | CC(Cl)CN(C)C (stereo not drawn) | inactive | –
14 | OCC(F)(F)OC(F)(F)C(F)(F)OC(F)(F)CO | – | 20.2 µM (active)

Test: ATG_CRE_CIS: Attagene CIS-FACTORIAL HepG2 Assay for human cAMP Responsive Element (CRE) binding protein 3 (AID 2282926)
Details: HepG2 CRE cis-reporter, Attagene multiplexed mRNA; actives raise or lower the signal
In short: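 Transfected HepG2 were treated for 24 hours, then RNA was extracted and reporter cDNA amplified with sequence-specific primers. Labelled fragments were separated by capillary electrophoresis, and the CRE signal was fitted bidirectionally with DMSO as baseline.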

Row | SMILES | outcome | AC50
15 | CC(O)C(F)(F)C(F)(F)F (stereo not drawn) | inactive | –
16 | N#C/C=C/c1ccccc1 | inactive | –
17 | O=C(CBr)OCc1ccccc1 | inactive | –
18 | CCCCC(CC)COP(=O)(Oc1ccccc1)Oc1ccccc1 (stereo not drawn) | inactive | –
19 | Cc1ccc2c(c1N)C(=O)c1ccccc1C2=O | inactive | –
20 | N#Cc1ccc(O)cc1 | inactive | –
21 | CC(C)(C)c1ccccc1OP(=O)(Oc1ccccc1)Oc1ccccc1 | inactive | –
22 | CCOC(=O)c1ccccc1N | inactive | –
23 | C/C(=N\NC(=O)Nc1cc(F)cc(F)c1)c1ncccc1C(=O)O | inactive | –
24 | Clc1ccc(Oc2ccccc2)cc1 | inactive | –
25 | O=[N+]([O-])c1cc(Cl)ccc1Cl | inactive | –
26 | CO/N=C(/C(=O)OC)c1ccccc1COc1ccccc1C | inactive | –
27 | CCCCOCCOP(=O)(OCCOCCCC)OCCOCCCC | inactive | –
28 | N#Cc1c(-c2ccc(Cl)cc2)[nH]c(C(F)(F)F)c1Br | – | 0.019 µM (active)
29 | COP(=O)(O)OC | inactive | –
30 | Oc1ccc(I)cc1 | inactive | –
31 | O=NN1CCCC1 | inactive | –
32 | COP(=O)(CCC(=O)NCO)OC | inactive | –
33 | CCOP(=S)(NC(C)C)Oc1ccccc1C(=O)OC(C)C (stereo not drawn) | inactive | –
34 | CCCCC(CC)COC(=O)c1c(Br)c(Br)c(Br)c(Br)c1C(=O)OCC(CC)CCCC (stereo not drawn) | inactive | –

Row | SMILES | outcome | AC50
35 | CCOP(=S)(OCC)SCS(=O)(=O)CC | inactive | –
36 | CCOP(=O)(O)C(N)=O | inactive | –
37 | Cc1cc(C)c(C(=O)P(=O)(c2ccccc2)c2ccccc2)c(C)c1 | inactive | –
38 | Cc1c([N+](=O)[O-])cc2c(c1[N+](=O)[O-])C(C)(C)CC2(C)C | inactive | –
39 | COC(=O)C(F)(F)C(F)(F)OC(F)(C(F)(F)F)C(F)(F)OC(F)=C(F)F (stereo not drawn) | inactive | –
40 | CC(=O)c1ccc(-c2ccccc2)cc1 | inactive | –
41 | CCOP(=S)(S)OCC | inactive | –
42 | FC(F)(F)C(F)(C(F)(F)F)C(F)(F)C(F)(F)CC1CO1 (stereo not drawn) | inactive | –
43 | CC1(C)CN=C(NN=C(/C=C/c2ccc(C(F)(F)F)cc2)/C=C/c2ccc(C(F)(F)F)cc2)NC1 | – | 8.42 µM (active)
44 | O=C(O)C=CC(F)(C(F)(F)F)C(F)(F)F | inactive | –
45 | NC(=O)C(F)(F)C(F)(F)F | inactive | –
46 | C=C(C)C(=O)OCC1CO1 (stereo not drawn) | inactive | –
47 | Nc1ccc(Sc2ccc(N)cc2)cc1 | inactive | –
48 | CC(O)C#N (stereo not drawn) | inactive | –
49 | NNC(N)=S | inactive | –
50 | O=C(O)C(F)(OC(F)(F)C(F)(F)C(F)(F)F)C(F)(F)F (stereo not drawn) | inactive | –
51 | ClC(Cl)=C(c1ccc(Cl)cc1)c1ccccc1Cl | inactive | –
52 | CC(Cl)CN(C)C (stereo not drawn) | inactive | –
53 | OCC(F)(F)OC(F)(F)C(F)(F)OC(F)(F)CO | inactive | –
